Results published in PubChem BioAssay (EPA / NIEHS).
Calls of active or inactive are those of the source. The calls were made as follows: active = hit-call score of the fitted dose curve at least 0.9, where 1 is the maximum; inactive = score below 0.9.

Tests used:
Settings in all cases: mRNA level, 48 h; actives raise or lower the signal
[1] = read-out: Tumor necrosis factor receptor superfamily member 6 (Homo sapiens) (UniProt P25445); test: LTEA_HepaRG_FAS: Life Technologies and Expression Analysis (LTEA) Assay for Fas cell surface death receptor (FAS) using HepaRG (AID 2283447)
Outline: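 Differentiated human HepaRG cells, pre-cultured 48 h, were exposed in duplicate for 48 h to 8-point half-log concentrations (top 100 uM, 0.5% DMSO) in serum-free induction medium; FAS mRNA measured by qRT-PCR, normalized to ACTB/GAPDH/POLR2A, bidirectional fit versus DMSO.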

[2] = read-out: Fatty acid synthase (Homo sapiens) (UniProt P49327); test: LTEA_HepaRG_FASN: Life Technologies and Expression Analysis (LTEA) Assay for Fatty Acid Synthase (FASN) using HepaRG (AID 2283448)
Outline: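 In human HepaRG cultures, 48 h chemical exposure (up to 100 uM, 0.5% DMSO) preceded TaqMan qRT-PCR of FASN.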

[3] = read-out: Cyclin D2 (CCND2), CCND2 (gene 894); test: LTEA_HepaRG_CCND2: Life Technologies and Expression Analysis (LTEA) Assay for Cyclin D2 (CCND2) using HepaRG (AID 2283449);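 also: CCND2 transcript measured by TaqMan qRT-PCR and normalised to three housekeeping genes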
Outline: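 In this HepaRG study, an eight-point concentration series (max 100 uM, 0.5% DMSO) is applied for 48 h. CCND2 mRNA change is derived by qRT-PCR normalised to ACTB, GAPDH and POLR2A.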

[4] = read-out: Cyclin Dependent Kinase Inhibitor 1A (CDKN1A), CDKN1A (gene 1026); test: LTEA_HepaRG_CDKN1A: Life Technologies and Expression Analysis (LTEA) Assay for Cyclin Dependent Kinase Inhibitor 1A (CDKN1A) using HepaRG (AID 2283450)
Outline: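 Cryopreserved HepaRG cells were plated and cultured 48 h, then switched to serum-free induction medium. Chemicals (eight half-log concentrations, top 100 uM, 0.5% DMSO) were applied for 48 h. Lysates underwent qRT-PCR for CDKN1A with housekeeping normalization.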

[5] = read-out: Cyclin D1 (CCND1), CCND1 (gene 595); test: LTEA_HepaRG_CCND1: Life Technologies and Expression Analysis (LTEA) Assay for Cyclin D1 (CCND1) using HepaRG (AID 2283451);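 as to AC50: TaqMan qRT-PCR transcript level normalised to ACTB GAPDH and POLR2A housekeeping genes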
Outline: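 Human liver HepaRG line; 48 h dosing, 8 conc. ≤100 uM, 0.5% DMSO; TaqMan qRT-PCR mRNA, 3 housekeeping genes; bidirectional curve fit vs DMSO.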

[6] = read-out: flavin-containing dimethylaniline monooxygenases 3 (FMO3), FMO3 (gene 2328); test: LTEA_HepaRG_FMO3: Life Technologies and Expression Analysis (LTEA) Assay for flavin-containing dimethylaniline monooxygenases 3 (FMO3) using HepaRG (AID 2283453);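 as to AC50: FMO3 transcript by TaqMan qRT-PCR normalized to ACTB GAPDH and POLR2A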
Outline: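 Eight-point concentration-response in serum-free HepaRG cultures (top 100 uM, 0.5% DMSO, 48 h). Read-out: FMO3 mRNA level normalized to three endogenous control genes, fitted bidirectionally versus vehicle.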

[7] = read-out: Cytochrome P450 (CYP1A1), CYP1A1 (gene 1543); test: LTEA_HepaRG_CYP1A1: Life Technologies and Expression Analysis (LTEA) Assay for Cytochrome P450 (CYP1A1) using HepaRG (AID 2283454)
Outline: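 Induction of CYP1A1 mRNA in a human hepatic cell line was measured 48 h after dosing, with 1 mM phenobarbital as induction positive control and 0.5% DMSO vehicle as baseline for bidirectional curve fitting.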

[8] = read-out: CFLAR gene, CFLAR (gene 8837); test: LTEA_HepaRG_CFLAR: Life Technologies and Expression Analysis (LTEA) Assay for CFLAR gene using HepaRG (AID 2283455)
Outline: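 Gain- or loss-of-signal changes in CFLAR transcript were fitted bidirectionally relative to 0.5% DMSO. Cells (HepaRG, duplicate wells) were dosed for 48 h across eight half-log concentrations topping at 100 uM; quantitation by TaqMan qRT-PCR.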

[9] = read-out: Forkhead box O1 (FOXO1), FOXO1 (gene 2308); test: LTEA_HepaRG_FOXO1: Life Technologies and Expression Analysis (LTEA) Assay for Forkhead box O1 (FOXO1) using HepaRG (AID 2283456)
Outline: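 Using one lot of HepaRG hepatic cells kept in 0.5% DMSO, the team applied test chemicals in duplicate, half-log dilutions from 100 uM, for 48 h. Expression, normalised to ACTB/GAPDH/POLR2A, was compared with vehicle in either direction.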

[10] = read-out: growth arrest and DNA damage 45 (GADD45A), GADD45A (gene 1647); test: LTEA_HepaRG_GADD45A: Life Technologies and Expression Analysis (LTEA) Assay for growth arrest and DNA damage 45 (GADD45A) using HepaRG (AID 2283458)
Outline: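 Eight-point concentration-response in HepaRG cells: 48 h chemical exposure, 0.5% DMSO vehicle, top dose 100 uM. Normalized qRT-PCR mRNA readout with bidirectional fitting relative to DMSO.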

[11] = read-out: Forkhead box O3 (FOXO3), FOXO3 (gene 2309); test: LTEA_HepaRG_FOXO3: Life Technologies and Expression Analysis (LTEA) Assay for Forkhead box O3 (FOXO3) using HepaRG (AID 2283459)
Outline: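 Gene-expression endpoint: FOXO3 transcript level by qRT-PCR in HepaRG cultures treated 48 h with chemicals up to 100 uM (half-log, 0.5% DMSO vehicle).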

[12] = read-out: ABC Transporter (ABCB1), ABCB1 (gene 5243); test: LTEA_HepaRG_ABCB1: Life Technologies and Expression Analysis (LTEA) Assay for ABC Transporter (ABCB1) using HepaRG (AID 2283460)
Outline: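 Human liver HepaRG line treated 48 h with up to 100 uM compound (eight half-log points, 0.5% DMSO); ABCB1 mRNA change fitted bidirectionally against DMSO controls.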

[13] = read-out: growth arrest and DNA damage 45 (GADD45B), GADD45B (gene 4616); test: LTEA_HepaRG_GADD45B: Life Technologies and Expression Analysis (LTEA) Assay for growth arrest and DNA damage 45 (GADD45B) using HepaRG (AID 2283461)
Outline: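 Values are bidirectional concentration-response fits against 0.5% DMSO controls. Underlying data: qRT-PCR mRNA levels in human HepaRG liver cells treated 48 h in serum-free induction medium, eight concentrations topping at 100 uM.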

[14] = read-out: ABC Transporter (ABCC3), ABCC3 (gene 8714); test: LTEA_HepaRG_ABCC3: Life Technologies and Expression Analysis (LTEA) Assay for ABC Transporter (ABCC3) using HepaRG (AID 2283462)
Outline: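 Differentiated HepaRG liver cells receive test chemicals at eight concentrations (max 100 uM) for 48 h. Expression of ABCC3 is quantified by qRT-PCR against ACTB, GAPDH and POLR2A, and activity is fitted in both directions against the DMSO control.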

[15] = read-out: ABC Transporter (ABCB11), ABCB11 (gene 8647); test: LTEA_HepaRG_ABCB11: Life Technologies and Expression Analysis (LTEA) Assay for ABC Transporter (ABCB11) using HepaRG (AID 2283463)
Outline: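 Using HepaRG cultures held in 0.5% DMSO, chemicals were tested at half-log dilutions from 100 uM for 48 h. Induction or suppression of ABCB11 mRNA, normalized to ACTB, GAPDH and POLR2A, was fitted bidirectionally against vehicle.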

[16] = read-out: ABC Transporter (ABCC2), ABCC2 (gene 1244); test: LTEA_HepaRG_ABCC2: Life Technologies and Expression Analysis (LTEA) Assay for ABC Transporter (ABCC2) using HepaRG (AID 2283464)
Outline: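 Gene expression of ABCC2 was determined by qRT-PCR in HepaRG cells exposed 48 h to chemicals (highest 100 uM, half-log dilutions). Activity was fitted in both directions relative to 0.5% DMSO vehicle.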

[17] = read-out: Broad substrate specificity ATP-binding cassette transporter ABCG2 (Homo sapiens) (UniProt Q9UNQ0); test: LTEA_HepaRG_ABCG2: Life Technologies and Expression Analysis (LTEA) Assay for ABC Transporter (ABCG2) using HepaRG (AID 2283465)
Outline: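 Gene expression of ABCG2 in HepaRG liver cells is quantified by qRT-PCR following 48 h exposure across an eight-point series topping at 100 uM. Values come from bidirectional fitting relative to DMSO vehicle.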

[18] = read-out: ATP-citrate lyase (ACLY), ACLY (gene 47); test: LTEA_HepaRG_ACLY: Life Technologies and Expression Analysis (LTEA) Assay for ATP-citrate lyase (ACLY) using HepaRG (AID 2283466)
Outline: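 ACLY expression changes in human HepaRG liver cells are quantified by qRT-PCR after 48 h exposure to test chemicals (maximum 100 uM, half-log steps). Values are fitted in both directions relative to 0.5% DMSO vehicle.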

[19] = read-out: catalase (CAT), CAT (gene 847); test: LTEA_HepaRG_CAT: Life Technologies and Expression Analysis (LTEA) Assay for catalase (CAT) using HepaRG (AID 2283452)
Outline: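 Differentiated HepaRG cells in serum-free induction medium were dosed 48 h in duplicate, eight half-log concentrations from 100 uM in 0.5% DMSO. Transcript measured by TaqMan qRT-PCR, normalised to ACTB/GAPDH/POLR2A, fitted bidirectionally against DMSO.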

Measured: AC50

Chain of Broad substrate specificity ATP-binding cassette transporter ABCG2 (Homo sapiens) (Q9UNQ0 whole entry, looked up): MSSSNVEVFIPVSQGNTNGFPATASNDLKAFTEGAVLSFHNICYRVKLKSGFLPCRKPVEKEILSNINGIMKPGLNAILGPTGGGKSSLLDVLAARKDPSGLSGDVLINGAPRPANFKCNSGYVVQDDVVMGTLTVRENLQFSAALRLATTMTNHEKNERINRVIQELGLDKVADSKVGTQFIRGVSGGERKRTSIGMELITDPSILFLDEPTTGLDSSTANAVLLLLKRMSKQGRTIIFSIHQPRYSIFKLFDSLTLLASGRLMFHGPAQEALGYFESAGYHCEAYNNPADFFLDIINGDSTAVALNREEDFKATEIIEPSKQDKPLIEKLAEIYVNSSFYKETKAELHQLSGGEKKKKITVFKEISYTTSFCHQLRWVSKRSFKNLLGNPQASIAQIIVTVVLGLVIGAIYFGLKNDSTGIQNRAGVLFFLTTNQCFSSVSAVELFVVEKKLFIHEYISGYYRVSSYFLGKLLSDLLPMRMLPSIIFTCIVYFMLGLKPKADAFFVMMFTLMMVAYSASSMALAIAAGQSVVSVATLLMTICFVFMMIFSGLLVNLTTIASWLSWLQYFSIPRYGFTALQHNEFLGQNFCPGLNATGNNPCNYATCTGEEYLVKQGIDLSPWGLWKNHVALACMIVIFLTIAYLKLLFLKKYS
Chain of Fatty acid synthase (Homo sapiens) (P49327 whole entry, looked up): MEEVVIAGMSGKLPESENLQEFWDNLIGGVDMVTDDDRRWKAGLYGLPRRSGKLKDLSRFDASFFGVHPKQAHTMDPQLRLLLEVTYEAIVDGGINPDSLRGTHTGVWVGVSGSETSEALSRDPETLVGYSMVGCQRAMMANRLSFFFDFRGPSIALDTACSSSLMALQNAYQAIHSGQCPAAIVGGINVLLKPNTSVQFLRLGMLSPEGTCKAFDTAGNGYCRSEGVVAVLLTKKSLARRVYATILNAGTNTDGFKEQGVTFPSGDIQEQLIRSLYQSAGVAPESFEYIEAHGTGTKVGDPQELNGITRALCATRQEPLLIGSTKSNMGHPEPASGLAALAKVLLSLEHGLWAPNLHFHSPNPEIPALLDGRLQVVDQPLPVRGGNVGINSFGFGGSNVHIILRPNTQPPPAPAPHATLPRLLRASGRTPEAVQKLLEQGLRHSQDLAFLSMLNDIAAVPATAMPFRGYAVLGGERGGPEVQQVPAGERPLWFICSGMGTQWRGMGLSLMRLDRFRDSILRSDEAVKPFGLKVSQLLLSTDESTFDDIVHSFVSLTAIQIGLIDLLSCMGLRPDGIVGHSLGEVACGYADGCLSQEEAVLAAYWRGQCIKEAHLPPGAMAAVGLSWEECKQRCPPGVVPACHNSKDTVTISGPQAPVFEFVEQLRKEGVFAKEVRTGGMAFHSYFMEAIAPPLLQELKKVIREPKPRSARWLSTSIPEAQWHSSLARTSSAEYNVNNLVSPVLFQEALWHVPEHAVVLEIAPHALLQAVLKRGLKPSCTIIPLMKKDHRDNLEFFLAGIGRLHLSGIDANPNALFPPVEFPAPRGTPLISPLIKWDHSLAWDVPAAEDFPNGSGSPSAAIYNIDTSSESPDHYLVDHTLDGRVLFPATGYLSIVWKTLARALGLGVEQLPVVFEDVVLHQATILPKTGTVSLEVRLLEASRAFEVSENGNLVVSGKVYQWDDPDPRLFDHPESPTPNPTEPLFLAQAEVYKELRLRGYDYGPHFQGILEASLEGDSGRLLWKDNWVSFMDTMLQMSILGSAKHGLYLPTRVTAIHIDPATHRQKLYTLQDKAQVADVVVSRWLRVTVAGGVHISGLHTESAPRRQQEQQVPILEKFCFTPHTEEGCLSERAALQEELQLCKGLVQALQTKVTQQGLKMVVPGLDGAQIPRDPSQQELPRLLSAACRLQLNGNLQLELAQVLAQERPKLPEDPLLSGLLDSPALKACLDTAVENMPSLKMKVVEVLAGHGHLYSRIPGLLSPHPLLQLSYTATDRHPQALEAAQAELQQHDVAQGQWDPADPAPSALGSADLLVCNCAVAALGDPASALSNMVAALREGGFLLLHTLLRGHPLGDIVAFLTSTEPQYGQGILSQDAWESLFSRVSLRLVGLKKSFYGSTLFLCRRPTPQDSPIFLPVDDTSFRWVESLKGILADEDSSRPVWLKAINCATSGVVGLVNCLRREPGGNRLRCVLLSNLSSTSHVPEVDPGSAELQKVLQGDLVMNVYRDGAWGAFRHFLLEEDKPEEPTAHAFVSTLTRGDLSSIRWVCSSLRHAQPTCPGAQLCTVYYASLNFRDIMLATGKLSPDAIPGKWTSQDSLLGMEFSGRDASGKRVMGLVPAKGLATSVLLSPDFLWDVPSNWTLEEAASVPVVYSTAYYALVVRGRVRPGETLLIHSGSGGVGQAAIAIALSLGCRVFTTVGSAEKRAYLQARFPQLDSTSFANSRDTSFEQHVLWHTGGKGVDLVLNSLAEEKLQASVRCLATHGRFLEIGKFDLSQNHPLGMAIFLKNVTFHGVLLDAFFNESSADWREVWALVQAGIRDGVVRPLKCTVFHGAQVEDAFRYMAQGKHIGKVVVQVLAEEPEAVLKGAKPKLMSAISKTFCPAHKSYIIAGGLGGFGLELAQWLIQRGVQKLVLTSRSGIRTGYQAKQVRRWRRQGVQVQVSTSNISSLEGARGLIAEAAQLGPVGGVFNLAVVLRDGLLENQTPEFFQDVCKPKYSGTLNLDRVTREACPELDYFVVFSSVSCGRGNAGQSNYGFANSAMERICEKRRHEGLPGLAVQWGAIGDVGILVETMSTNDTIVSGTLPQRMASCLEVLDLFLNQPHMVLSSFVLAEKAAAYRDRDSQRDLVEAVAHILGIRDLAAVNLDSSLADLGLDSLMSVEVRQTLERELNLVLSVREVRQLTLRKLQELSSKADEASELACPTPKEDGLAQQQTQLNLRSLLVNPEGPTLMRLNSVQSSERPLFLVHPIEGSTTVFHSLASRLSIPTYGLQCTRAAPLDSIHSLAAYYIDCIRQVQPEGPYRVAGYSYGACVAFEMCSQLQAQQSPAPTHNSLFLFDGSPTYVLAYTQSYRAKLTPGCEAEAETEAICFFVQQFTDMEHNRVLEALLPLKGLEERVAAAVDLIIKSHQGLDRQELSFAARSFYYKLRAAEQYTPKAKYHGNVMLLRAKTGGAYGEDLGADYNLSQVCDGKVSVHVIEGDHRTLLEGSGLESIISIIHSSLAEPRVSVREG

CCCN(CCC)N=O
active: [7] 50 µM
not listed: [19]
inactive: all other assays above

CO/C=C(/C(=O)OC)c1ccccc1COc1cccc(C(F)(F)F)n1
inactive: [11] | [12] | [18]
active: [1] 9.8 µM | [2] 9 µM | [4] 9.85 µM | [5] 50 µM | [6] 20.9 µM | [7] 8.52 µM | [9] 7.38 µM | [10] 9.39 µM | [13] 24.7 µM | [14] 1.91 µM | [15] 5.64 µM | [16] 28 µM | [17] 3.03 µM

CCCCCCCCCc1ccc(O)cc1
active: [7] 50 µM
not listed: [2] | [8]
inactive: all other assays above

CN(C)c1nc(=O)n(C2CCCCC2)c(=O)n1C
active: [7] 50 µM
not listed: [2] | [8]
inactive: all other assays above

ClC1=C(Cl)[C@]2(Cl)[C@@H]3[C@@H]4C[C@@H]([C@H]5O[C@@H]45)[C@@H]3[C@@]1(Cl)C2(Cl)Cl
active: [7] 28.3 µM | [11] 0.0321 µM | [12] 0.0325 µM | [16] 4.03 µM | [17] 20.8 µM | [18] 0.033 µM
inactive: all other assays above

Clc1ccc(C(Cl)(Cl)Cl)cc1
not listed: [8] | [19]
inactive: all other assays above
